# SKKanGAS inh: inhibitors of SKKanGAS S. pyogenes growth in kanamycin (SK-promoter or general growth effect). BacTiter-Glo, 6 h. inhibition, % at 7.5 µM. actives 1.3% (n = 300,000). AID 1662;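 active = mean replicate score, as percent of positive control median, at least 50; inconclusive = mean below 50 but one replicate at or above 50; inactive = mean and every replicate below 50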;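 also: strain carries kanamycin resistance gene driven by streptokinase promoter and grows in 40 µg/ml kanamycin; loss of luminescence reflects streptokinase promoter inhibition or plain growth inhibition; 0% = median of DMSO wells and 100% = positive control at its reference dose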
# Calb FLC: C. albicans growth modulation with fluconazole. C. albicans CaCi-2 (fluconazole-resistant clinical isolate) + fluconazole, Alamar Blue growth, 48 h. growth inhibition, % (concentration not given with the values). actives 0.57% (n = 300,000);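 active = growth inhibition above about 58% in most replicates, limit read from the data, passing the limit was not always enough; inconclusive = exactly half the replicates above a set limit; inactive = most replicates below a set limit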;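 also: all wells also contain fluconazole at 8 µg/ml as a sub-toxic cotreatment; 0% = median of DMSO wells and 100% = median of geldanamycin control wells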
# PfHsp90 yeast 2: inhibits growth of yeast expressing Plasmodium falciparum Hsp90; S. cerevisiae expressing PfHsp90, BacTiter-Glo ATP, 48 h; yeast lacking PDR1 and PDR3 efflux regulators; inhibition, % at 9.4 µM; actives 0.32% (n = 310,000); AID 504621;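 active = every replicate shows inhibition above about 80%, whatever the replicate mean, limit read from the data; inconclusive = mean inhibition reaches the set limit but some replicate falls short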;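 also: 0% = DMSO neutral controls and 100% = 20 µM radicicol positive controls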
# TIM10 inh: growth inhibitors of TIM10 yeast strain. actives 1.4% (n = 330,000). S. cerevisiae TIM10 strain growth, BacTiter-Glo luminescence, 24 h. inhibition, % at 10 µM;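 active = inhibition of 40% or more at the single tested concentration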;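 also: wild-type TIM10 isogenic control strain grown at permissive 25 °C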
# tim23-1 inh: tim23-1 yeast growth inhibition. S. cerevisiae tim23-1 growth, BacTiter-Glo luminescence, 24 h. AID 463212. inhibition, % at 20 µM. actives 1.3% (n = 330,000);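 active = growth inhibition of the mutant yeast at or above 50%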;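 also: temperature-sensitive mutant grown at 25 °C; plate controls were DMSO-treated mutant yeast for no effect and medium wells lacking yeast for full effect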
# tim10-1 inh: inhibits growth of tim10-1 mutant yeast; actives 2.2% (n = 330,000); S. cerevisiae tim10-1 ts strain growth, BacTiter-Glo, 24 h; inhibition, % at 20 µM; AID 463190;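 active = inhibition of at least 40%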;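 also: mutant grown at 25 °C; 0% = DMSO wells with yeast and 100% = wells holding no yeast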
# tim10-1 conf: tim10-1 yeast growth inhibition, confirmed. shares compounds with tim10-1 inh. S. cerevisiae tim10-1 ts strain growth, BacTiter-Glo, 24 h. inhibition, % at 20 µM. actives 56% (n = 7,400). AID 463213;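 active = inhibition of yeast growth at or above a set limit in either of two repeat tests at 20 µM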;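 also: tim10-1 mutant grown at permissive 25 °C to find synthetic lethal compounds; 0% = DMSO yeast wells and 100% = medium wells without yeast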
# TIM10 conf: TIM10 yeast growth inhibition, confirmed. AID 463215. shares compounds with TIM10 inh. actives 63% (n = 4,600). inhibition, % at 10 µM. S. cerevisiae tim10 strain growth, BacTiter-Glo luminescence, 24 h;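 active = inhibition of yeast growth at or above a set limit in either of two replicates at 10 µM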;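 also: this counterscreen used the strain with wild-type TIM10; 0% = yeast with DMSO and 100% = medium wells lacking yeast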
# tim23-1 confirm: tim23-1 yeast growth inhibition, confirmed; shares compounds with tim23-1 inh; AID 463218; actives 83% (n = 4,400); S. cerevisiae tim23-1 growth, BacTiter-Glo luminescence, 24 h; inhibition, % at 20 µM;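 active = inhibition above about 39% in either of two replicate wells at 20 µM, limit read from the data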;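 also: temperature-sensitive tim23-1 mutant grown at 25 °C; 0% = DMSO wells with yeast and 100% = medium wells without yeast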
# Numbers without * were called inactive; ? = inconclusive; . = no result shown. Hits are enriched below; roughly 4.7% of the tested compounds scored in any of these assays.
SMILES,SKKanGAS inh,Calb FLC,PfHsp90 yeast 2,TIM10 inh,tim23-1 inh,tim10-1 inh,tim10-1 conf,TIM10 conf,tim23-1 confirm
COc1nccc(C(F)(F)F)c1C(=O)NC(=O)Nc1ccccc1,11,15,17,11,13,13,.,.,.
O=C(N=Nc1c(O)[nH]c2ccc(F)cc12)c1ccc(NS(=O)(=O)c2cccs2)cc1,.,.,13,-9,-2,0,.,.,.
Cc1cc(C)c(S(=O)(=O)c2ccccc2)c(OC(=O)c2cc(F)c(F)cc2Cl)n1,-6,4,39,45*,66*,48*,33*,13,72*
COc1ccc2c(c1)c1ncn(CCN3CCCC3)c(=O)c1n2C,3,1,-21,-21,4,17,.,.,.
Cc1ccc(S(=O)(=O)/N=C(\Sc2ccccc2)c2ccccc2)cc1,-2,9,20,29,52*,51*,33*,.,62*
COc1ccc(/C=C/C(=O)NC(=S)Nc2ccc(C(=O)O)cc2)cc1,2,25,-18,.,.,.,.,.,.
CCc1ccc(-c2cc(C(=O)Nn3cnnc3)c3ccccc3n2)cc1,32,-4,46,22,53*,54*,36*,.,40*
COc1ccc(-c2nc(-c3ccccc3)c(-c3cccs3)[nH]2)cc1OC,-15,14,-8,34,55*,41*,34*,.,63*
O=C(c1ccc(-c2ccc([N+](=O)[O-])cc2)o1)N1CCCCCCC1,.,.,-55,63*,76*,59*,55*,69*,53*
Brc1ccc(-c2cn3nc4c(nc3n2)CCCC4)cc1,11,-2,.,2,16,20,.,.,.
Cc1nnnn1/C(=C\c1ccccc1)C(=O)OCC(=O)Nc1ccc(Cl)cc1F,-12,-6,-110,96*,80*,44*,22,75*,40*
CN1C(=O)CSC1=S,-2,.,9,-3,-14,-19,.,.,.
O=C(CCCCCN1C(=O)[C@@H]2Cc3ccccc3CN2C1=O)NCCc1ccccc1,-12,0,15,-7,25,28,.,.,.
O=C(COC(=O)c1c[nH]c2ccccc12)NC1CCCCC1,.,.,13,4,13,4,.,.,.
CCNC(=S)NNC(=O)c1cc(CC(C)C)nc2ccccc12,2,18,8,16,13,33,.,.,.
O=C(OCc1nnc(-c2ccccc2)o1)c1ccc([N+](=O)[O-])s1,.,.,13,79*,56*,57*,68*,86*,73*
COc1ccc(S(N)(=O)=O)cc1C(=O)N(C)CC(=O)Nc1ccc(N2CCOCC2)cc1,-10,0,-13,4,5,-11,.,.,.
CC1(C(=O)Nc2nnc(SCc3ccccc3)s2)Cc2ccccc2C(=O)O1 (stereo not given),10,38,.,33,52*,47*,50*,.,42*
Oc1cccc(-c2nnc(-c3cccc(O)c3)nn2)c1,.,.,28,.,.,.,.,.,.
O=C(Nc1ccc(N2CCCCC2)cc1)c1ccc([N+](=O)[O-])o1,13,16,4,45*,74*,59*,47*,38*,70*
CCN(Cc1ccccc1)C(c1ccccn1)c1nnnn1C(C)(C)CC (stereo not given),-3,3,-1,52*,66*,42*,47*,51*,55*
CC1CCCC(C)N1C(=O)c1cccc2c1-c1ccccc1/C2=N/O (stereo not given),.,.,-3,26,50*,42*,39*,.,44*
O=C(Nc1scc(-c2ccc(Br)cc2)c1C(=O)O)c1ccccc1F,78*,8,19,74*,88*,74*,82*,91*,89*
CCN(c1ccccc1)S(=O)(=O)c1ccc(N2CCN(c3ccc(O)cc3)CC2)nc1,.,.,-7,-58,-22,-75,.,.,.
Cc1ccc(-c2nnc(N3CCN(C(=O)c4cccs4)CC3)c3ccccc23)cc1,30,1,-6,30,69*,55*,50*,.,59*
SMILES,SKKanGAS inh,Calb FLC,PfHsp90 yeast 2,TIM10 inh,tim23-1 inh,tim10-1 inh,tim10-1 conf,TIM10 conf,tim23-1 confirm
CSc1nnc(-c2ccccc2)o1,-1,6,6,-7,11,-26,.,.,.
Cc1c(NC(=O)COc2ccc(C(C)C)cc2)c(=O)n(-c2ccccc2)n1C,2,-1,1,-2,6,-10,.,.,.
COc1ccc2c(c1)CC/C(=C/c1ccccn1)C2=O,5,-4,8,56*,58*,55*,54*,60*,52*
Cc1cc(C)cc(NC(=S)Nc2ccc(Cl)c(Cl)c2)c1,70*,-28,11,43*,79*,62*,56*,37*,75*
CC(=O)c1cccc(NC(=S)NC(=O)c2cncc(Br)c2)c1,5,-1,-14,15,36,34,.,.,.
COc1ccc(CN2c3c(Br)cccc3C(=O)CS2(=O)=O)cc1,.,.,-20,14,72*,42*,41*,.,60*
CC1CCN(C(=O)C(=O)Nc2sc3c(c2C(N)=O)CC(C)(C)OC3)CC1,-1,7,2,-4,4,10,.,.,.
O=c1c2c(-c3cccs3)csc2ncn1/N=C/c1ccccn1,2,11,-22,37,61*,56*,60*,.,62*
Cc1ccc(O)c(NC(=O)C2CC(c3c(F)cccc3Cl)=NO2)c1 (stereo not given),9,12,-31,25,54*,44*,26,.,60*
COc1ccc(C/C(N)=N/OC(=O)COc2ccccc2C)cc1,-7,3,-79,39,55*,51*,39*,.,41*
CCOC(=O)c1cnc(-n2nc(C)cc2C)nc1Oc1ccc(C(=O)OC)cc1,-5,4,.,-57,-8,-39,.,.,.
N#C/C(=C\c1ccco1)Sc1nc2ccccc2s1,12,17,21,56*,58*,50*,58*,44*,51*
CCc1n[nH]c(=S)n1/N=C/c1ccc(N(CC)CC)cc1,-8,47,-2,45*,19,42*,11,23,.
COc1ccccc1C(=O)Nc1cccc2cccnc12,-1,28,-5,35,72*,48*,42*,.,72*

# Screens from PubChem BioAssay.
